Drawing on PubChem BioAssay (NCI), this text covers growth for 38 compounds.

The panel holds about 83,000 compounds, 20% with a hit somewhere; the sample as a whole holds those more often.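 Values shown are percent growth following 48 h exposure of cells in 96-well plates to a single concentration of compound; below 10 was considered active.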 Calls of active or inactive are those of the source.

The first test concerns HT29 colon. Briefly: NCI-60 one-dose screen, 48 h (100 = growth as untreated, 0 = no growth, -100 = all killed). Conditions: 10 µM unless noted.
On to `CC(=O)OC[C@H]1OC(Sc2sc(C(=O)c3ccc(C)cc3)c(N)c2-c2nc3ccccc3s2)[C@H](OC(C)=O)[C@@H](OC(C)=O)[C@@H]1OC(C)=O` (stereo partly specified), for which the growth was 69% (inactive).
With `COC1=C(C)C(=O)c2c(c(CCCl)c3n2CCC3O)C1=O` (stereo unspecified), the growth was -4.05% (active).
As to `Oc1ccc(C#CCOc2ccccc2)cc1CNCCN(Cc1ccccn1)Cc1ccccn1`, the growth is 25.5% (inactive).
Still for that read-out and setting: in the case of `CCc1nnc(NC(=O)c2nnn(-c3ccccc3)c2-c2ccco2)s1` it was 109% (inactive); in that of `CNc1nc2c(s1)C(c1cccc(F)c1)CC(=O)N2` (stereo unspecified), 104% (inactive); in that of `CC(=O)O.CN1[CH-]N(Cc2ccc(C#N)cc2)c2ccccc21.[Ag+]`, 94.7% (inactive).
On the same count and under the same terms, in the case of `O=C(Nc1ccc(F)cc1F)c1cc(F)ccc1O` it was 93.4% (inactive).
Still for that read-out and setting: in the case of `CCc1ccc(Oc2c(-c3ccc(OCc4ccc(Cl)cc4)cc3O)nn(C)c2C(F)(F)F)cc1` it was -11.1% (active); in that of `CCC(=O)Nc1ccc(-c2nc(-c3cccc(OC)c3)c(-c3ccnc(Br)c3)[nH]2)cc1`, 54.7% (inactive).
For `CC/C=C\C[C@@H](O)C/C=C1/C(=O)C=C[C@H]1C/C=C\CCCC(=O)OC`, the growth is -58.5% (active).
Same read-out and setting: in the case of `CC(=O)CC(c1ccccc1)c1c(C)[nH]c2ccccc12` (stereo unspecified) it was 103% (inactive); in that of `Cc1nc2cnc(N)c(C#Cc3cncc(C(=O)Nc4ccc(CN5CCN(C)CC5)c(C(F)(F)F)c4)c3)c2nc1C`, 7.18% (active); in that of `COc1ccc(-c2nc(NCCO)[nH]c(=O)c2C#N)cc1`, 94.7% (inactive).
On the same count and under the same terms, in the case of `COc1ccn2c(C(C)=O)cc(C(=O)c3ccc4c(c3)Sc3ccccc3N4)c2c1` it was -0.653% (active); in that of `COC(=O)C(Cc1ccccc1)NC(=O)NC(=O)NC(=O)CI` (stereo unspecified), 50.1% (inactive).
As for `O=C1CCC(C(=O)NCCNCCNC(=O)C2CCC(=O)N2)N1` (stereo unspecified), the growth was 89.8% (inactive).
The same measure, in the same setting: in the case of `C(=N/Nc1ncnc2nc[nH]c12)/c1ccccn1` it was 58.8% (inactive); in that of `CCCCCCCCCCCCCCCCCCOc1ccc(CC(=O)OCC[N+](C)(C)C)cc1`, 94.5% (inactive).
On the same count and under the same terms, in the case of `COc1ccc([C@H]2c3cc(OC)c(OC)cc3C=C(C=O)C2CO)cc1OC` (stereo partly specified) it was 19% (inactive).
Same read-out and setting: in the case of `Cc1nn(-c2ccccc2)c(-n2ccnc2)c1/C=N/Nc1nc(-c2ccc(Cl)c(Cl)c2)cs1` it was 17.1% (inactive); in that of `Cc1ccc2c(n1)C(=O)C(Cl)=C(Nc1ccccc1C(C)C)C2=O`, 106% (inactive).
For `Cc1cccc2c3c(sc12)C(c1ccc(Cl)cc1)C(C#N)=C(/N=C/c1ccc(Cl)cc1)O3` (stereo unspecified), the growth is 6.06% (active).
On the same count and under the same terms, in the case of `Cc1ccc2c(-c3cc(-c4ccccc4)nc(N)c3C#N)cc(=O)oc2c1` it was 90.1% (inactive); in that of `Cc1ncc(C(=O)Nc2ccc(CN3CCN(C)CC3)c(C(F)(F)F)c2)cc1C#Cc1ccc(N)nc1`, 18.1% (inactive).
The same measure, in the same setting: in the case of `COc1ccc(CN2c3ccccc3Sc3ccccc32)c(F)c1` it was 3.61% (active).
Still for that read-out and setting: in the case of `COc1ccc(-c2ncnc3c2ncn3CC#CCCl)cc1` it was 93.9% (inactive); in that of `COc1ccc(C(=O)C[C@]2(O)C(=O)Nc3c(Cl)ccc(Cl)c32)cc1`, 15.9% (inactive); in that of `c1ccc2c(-c3nc(-c4c[nH]c5ccncc45)cs3)c[nH]c2c1`, 2.05% (active).
As to `C=CCNc1ccc2c3c(cccc13)C(=O)N(N1C(=O)c3cccc4cccc(c34)C1=O)C2=O`, the growth was 103% (inactive).
Take `N#Cc1c(-c2ccccc2)nc(SCC(=O)Nc2nc(-c3ccc(Cl)cc3)cs2)[nH]c1=O`: the growth was 93.3% (inactive).
The same measure, in the same setting: in the case of `COc1cc(C(=O)/C=C/c2c(Cl)nc3sccn23)cc(OC)c1OC` it was 67.5% (inactive); in that of `COc1ccc(-c2cc(-c3ccc(Cl)cc3)c(C#N)c(=O)n2CCCCCC(=O)Nc2ccccc2N)cc1`, 14.8% (inactive); in that of `COc1cccc(/C=C2\C=C(c3ccccc3)N(Cc3ccccc3)C2=O)c1`, 82.2% (inactive).
On the same count and under the same terms, in the case of `CCOC(=O)c1cn2ncnc(Oc3ccc(NC(=O)NCCN(C)C)c(Cl)c3)c2c1C` it was 7.1% (active).
On the same count and under the same terms, in the case of `COc1ccc(N2C(=O)C(Oc3ccccc3)C2c2ccc(C)cc2)cc1` (stereo unspecified) it was 97.8% (inactive); in that of `O=[N+]([O-])c1ccc(Cl)c(-c2cc(CCCCO)on2)c1`, 103% (inactive).
Take `COc1cccc2nc3n(c12)C(c1c(F)cccc1F)SC3` (stereo unspecified): the growth is 100% (inactive).
Same read-out and setting: in the case of `Cc1ccc(S(=O)(=O)N/N=C/C2(c3ccccc3)CC2)cc1` it was 109% (inactive).

The next test deals with SNB-19 CNS. Described as above. The settings on record: 10 µM unless noted.
With `CC(=O)OC[C@H]1OC(Sc2sc(C(=O)c3ccc(C)cc3)c(N)c2-c2nc3ccccc3s2)[C@H](OC(C)=O)[C@@H](OC(C)=O)[C@@H]1OC(C)=O` (stereo partly specified), the growth was 74.4% (inactive).
Still for that read-out and setting: in the case of `COC1=C(C)C(=O)c2c(c(CCCl)c3n2CCC3O)C1=O` (stereo unspecified) it was 2.57% (active); in that of `Oc1ccc(C#CCOc2ccccc2)cc1CNCCN(Cc1ccccn1)Cc1ccccn1`, 20.7% (inactive).
`CCc1nnc(NC(=O)c2nnn(-c3ccccc3)c2-c2ccco2)s1`: the growth is 93.9% (inactive).
For `CNc1nc2c(s1)C(c1cccc(F)c1)CC(=O)N2` (stereo unspecified), the growth is 92.8% (inactive).
The same measure, in the same setting: in the case of `CC(=O)O.CN1[CH-]N(Cc2ccc(C#N)cc2)c2ccccc21.[Ag+]` it was 109% (inactive); in that of `O=C(Nc1ccc(F)cc1F)c1cc(F)ccc1O`, 10.7% (inactive); in that of `CCc1ccc(Oc2c(-c3ccc(OCc4ccc(Cl)cc4)cc3O)nn(C)c2C(F)(F)F)cc1`, 18.2% (inactive).
Still for that read-out and setting: in the case of `CCC(=O)Nc1ccc(-c2nc(-c3cccc(OC)c3)c(-c3ccnc(Br)c3)[nH]2)cc1` it was 67.8% (inactive).
Same read-out and setting: in the case of `CC/C=C\C[C@@H](O)C/C=C1/C(=O)C=C[C@H]1C/C=C\CCCC(=O)OC` it was 33.7% (inactive).
As for `CC(=O)CC(c1ccccc1)c1c(C)[nH]c2ccccc12` (stereo unspecified), the growth is 93.2% (inactive).
The same measure, in the same setting: in the case of `Cc1nc2cnc(N)c(C#Cc3cncc(C(=O)Nc4ccc(CN5CCN(C)CC5)c(C(F)(F)F)c4)c3)c2nc1C` it was 48.2% (inactive); in that of `COc1ccc(-c2nc(NCCO)[nH]c(=O)c2C#N)cc1`, 105% (inactive).
On the same count and under the same terms, in the case of `COc1ccn2c(C(C)=O)cc(C(=O)c3ccc4c(c3)Sc3ccccc3N4)c2c1` it was 40.3% (inactive); in that of `COC(=O)C(Cc1ccccc1)NC(=O)NC(=O)NC(=O)CI` (stereo unspecified), 126% (inactive).
Take `O=C1CCC(C(=O)NCCNCCNC(=O)C2CCC(=O)N2)N1` (stereo unspecified): the growth is 98.3% (inactive).
The same measure, in the same setting: in the case of `C(=N/Nc1ncnc2nc[nH]c12)/c1ccccn1` it was 53.8% (inactive).
The same measure, in the same setting: in the case of `CCCCCCCCCCCCCCCCCCOc1ccc(CC(=O)OCC[N+](C)(C)C)cc1` it was 90.7% (inactive); in that of `COc1ccc([C@H]2c3cc(OC)c(OC)cc3C=C(C=O)C2CO)cc1OC` (stereo partly specified), 50.9% (inactive); in that of `Cc1nn(-c2ccccc2)c(-n2ccnc2)c1/C=N/Nc1nc(-c2ccc(Cl)c(Cl)c2)cs1`, 46% (inactive).
Consider `Cc1ccc2c(n1)C(=O)C(Cl)=C(Nc1ccccc1C(C)C)C2=O`, for which the growth was 76.7% (inactive).
Same read-out and setting: in the case of `Cc1cccc2c3c(sc12)C(c1ccc(Cl)cc1)C(C#N)=C(/N=C/c1ccc(Cl)cc1)O3` (stereo unspecified) it was 23.7% (inactive); in that of `Cc1ccc2c(-c3cc(-c4ccccc4)nc(N)c3C#N)cc(=O)oc2c1`, 94.1% (inactive); in that of `Cc1ncc(C(=O)Nc2ccc(CN3CCN(C)CC3)c(C(F)(F)F)c2)cc1C#Cc1ccc(N)nc1`, 26.9% (inactive).
Still for that read-out and setting: in the case of `COc1ccc(CN2c3ccccc3Sc3ccccc32)c(F)c1` it was 40.9% (inactive); in that of `COc1ccc(-c2ncnc3c2ncn3CC#CCCl)cc1`, 72.5% (inactive); in that of `COc1ccc(C(=O)C[C@]2(O)C(=O)Nc3c(Cl)ccc(Cl)c32)cc1`, 38.9% (inactive).
Still for that read-out and setting: in the case of `c1ccc2c(-c3nc(-c4c[nH]c5ccncc45)cs3)c[nH]c2c1` it was 86.5% (inactive); in that of `C=CCNc1ccc2c3c(cccc13)C(=O)N(N1C(=O)c3cccc4cccc(c34)C1=O)C2=O`, 99.3% (inactive).
For `N#Cc1c(-c2ccccc2)nc(SCC(=O)Nc2nc(-c3ccc(Cl)cc3)cs2)[nH]c1=O`, the growth is 101% (inactive).
For `COc1cc(C(=O)/C=C/c2c(Cl)nc3sccn23)cc(OC)c1OC`, the growth was 83% (inactive).
Still for that read-out and setting: in the case of `COc1ccc(-c2cc(-c3ccc(Cl)cc3)c(C#N)c(=O)n2CCCCCC(=O)Nc2ccccc2N)cc1` it was 70.7% (inactive); in that of `COc1cccc(/C=C2\C=C(c3ccccc3)N(Cc3ccccc3)C2=O)c1`, 79.6% (inactive); in that of `CCOC(=O)c1cn2ncnc(Oc3ccc(NC(=O)NCCN(C)C)c(Cl)c3)c2c1C`, 82.8% (inactive).
On the same count and under the same terms, in the case of `COc1ccc(N2C(=O)C(Oc3ccccc3)C2c2ccc(C)cc2)cc1` (stereo unspecified) it was 101% (inactive); in that of `O=[N+]([O-])c1ccc(Cl)c(-c2cc(CCCCO)on2)c1`, 95.4% (inactive).
On to `COc1cccc2nc3n(c12)C(c1c(F)cccc1F)SC3` (stereo unspecified), for which the growth is 101% (inactive).
On the same count and under the same terms, in the case of `Cc1ccc(S(=O)(=O)N/N=C/C2(c3ccccc3)CC2)cc1` it was 99.3% (inactive).
